Rows were chosen to be rich in hits. Some 18% of all compounds tested hit in one or more screens of this group.
DT40 TDP1 no CPT – qHTS for Inhibitors of human tyrosyl-DNA phosphodiesterase 1 (TDP1): qHTS in cells in absence of CPT; DT40 Tdp1-/- hTDP1 cells, no CPT, ATP luminescence, 48 h; Potency, µM (titrated, usually from 46.2 µM), inactives show top-dose activity change, negative = growth inhibition, actives largely listed as inhibitors; hit rate 15% among 420,000; further: potency means the concentration at half of the fitted maximal effect; nearly all actives have a fitted effect of over 55% in size
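Readout: luminescence from CellTiter-Glo after 30 min in the dark at RT. Cells: DT40 Tdp1-/- with stable hTDP1, 400/well. Exposure: compounds alone, ≥48 hr, 37 °C.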
IL1B secr inh – inflammasome signaling inhibition, IL-1 beta readout; THP-1 LPS/ATP IL-1B secretion, AlphaLISA, 16 h; stronger effect = lower value; activity change, % at 57.5 µM; hit rate 4.7% among 360,000; in the data active means activity change below about -50%; inconclusive means mostly about -30% to -49%
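THP-1 cells pretreated 1 hr with compounds (up to 57.5 uM final), then stimulated with LPS (250 ng/mL final) plus ATP (1.25 mM final); secreted IL-1B measured by AlphaLISA after 16 hr, decreased signal indicating inhibition.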
RORg inh – blocks mouse ROR gamma transcriptional activity; P51450; Drosophila S2 Gal4-RORgamma UAS-luciferase reporter, 20 h; Potency, µM (titrated, usually from 53.6 µM), without a hit: at the top dose activity change, negative = inhibition, usual class: inhibitors; hit rate 5.4% among 310,000; further: potency means the concentration at half of the fitted maximal effect; nearly all actives have a fitted effect of over 60% in size
Target sequence (P51450 whole entry, looked up, the tested form may be a part): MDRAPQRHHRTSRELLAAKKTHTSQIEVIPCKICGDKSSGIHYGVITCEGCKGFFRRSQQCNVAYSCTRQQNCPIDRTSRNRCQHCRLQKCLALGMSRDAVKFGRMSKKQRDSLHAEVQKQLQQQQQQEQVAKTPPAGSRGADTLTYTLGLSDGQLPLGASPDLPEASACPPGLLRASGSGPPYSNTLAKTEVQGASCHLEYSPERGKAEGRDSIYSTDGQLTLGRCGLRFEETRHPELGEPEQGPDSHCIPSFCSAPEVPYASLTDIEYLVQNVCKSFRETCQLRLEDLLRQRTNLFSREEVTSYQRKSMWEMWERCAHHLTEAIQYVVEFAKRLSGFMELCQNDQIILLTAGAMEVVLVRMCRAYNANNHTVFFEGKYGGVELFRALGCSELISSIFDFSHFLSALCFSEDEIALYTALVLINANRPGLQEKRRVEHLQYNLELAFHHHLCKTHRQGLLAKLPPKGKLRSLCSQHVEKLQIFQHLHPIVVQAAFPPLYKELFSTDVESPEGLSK
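Stable Schneider cell line, Gal4 DNA-binding domain fused to ROR gamma, UAS-luciferase. Cmpd 1 hr RT → CuSO4 700 uM final → 20 hr RT → luciferase reagent 10 min → luminescence.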
DT40 TDP1 CPT – growth inhibition of DT40 Tdp1-/-;hTDP1 cells with camptothecin (screen for TDP1 inhibitors). AID 686979. hit rate 12% among 420,000. chicken DT40 Tdp1-/-;hTDP1 cells + 20 nM CPT, ATP luminescence, 48 h. Potency, µM (series often up to 46.2 µM), inactives show top-dose activity change, negative = growth inhibition, most hits filed as inhibitors; further: potency means the concentration at half of the fitted maximal effect; nearly all actives have a fitted effect of over 55% in size
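Chicken DT40 Tdp1-/- cells complemented with human TDP1, 400 cells/well, exposed to compounds plus 20 nM camptothecin for at least 48 h at 37 C; viability read as ATP content by CellTiter-Glo luminescence.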
LDHA inh – blocks human lactate dehydrogenase A; purified LDHA, NADH/diaphorase-resazurin fluorescence; stronger effect = lower value; AID 1347041; P00338; hit rate 0.15% among 480,000; activity change, % (values are at about 110 or 230 µM); in the data active means activity change below about -30%; inconclusive means mostly about -25% to -30%;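 further: plate controls were DMSO wells for no effect and wells without enzyme for full effect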
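LDH5 2 nM; NADH 0.06 mM, pyruvate 0.2 mM; 200 mM Tris pH 7.4, EDTA, Tween-20; 5 min RT. Detection: diaphorase 0.133 mg/mL + resazurin 37 µM, fluorescence ex540/em590 at 0 and 20 min; normalized to enzyme-free and DMSO wells.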
Gal4-VP16 FLuc – inhibits Gal4-VP16 luciferase reporter, ROR gamma counter-screen | Drosophila S2 Gal4-VP16 UAS-luciferase, luminescence, 20 h | hit rate 3.5% among 310,000 | Potency, µM (highest dose often 53.6 µM), without a hit: top-dose activity, negative = inhibition, hits mostly inhibitors;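 further: Gal4-VP16 expression switched on by copper sulfate through the metallothionein promoter; potency means the concentration at half of the fitted maximal effect; nearly all actives have a fitted effect of over 50% in size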
Numbers without * were called inactive; ? = inconclusive; . = not tested or not shown; [ ] = another dose, or the depositor's remark. Unless noted, the call rests on the fitted dose curve; in most records, active means well fitted curve in the direction sought with a large enough effect; inconclusive means small, poorly fitted or top-dose-only effect, or another doubt; inactive means no such curve, though single readings can be large; an effect the other way counts as inactive or inconclusive. Unless noted, on the % scale 0 is the no-effect control and ±100 the full control effect.

SMILES	DT40 TDP1 no CPT	IL1B secr inh	RORg inh	DT40 TDP1 CPT	LDHA inh	Gal4-VP16 FLuc
Cc1cccc(N2CCc3c2nc2ccc(Br)cc2c3N)c1	?	-94*	?	?	11	?
CCCCCCCCN1C(=O)[C@H](CC(=O)NCC23CC4CC(CC(C4)C2)C3)C[C@@]2(C(=O)OCC)CCCC=C12	18µM*	4	.	?	0	.
CN(C)C(=S)Cc1ccccc1	.	.	.	.	0	.
O=C(OCC(=O)c1ccccc1Cl)c1ccc(OCc2ccccc2)cc1	.	.	.	.	-5	.
CC(C(=O)NC(C)(C)C)N(Cc1cccs1)C(=O)CCN1CCc2ccccc21 (configuration not stated)	?	20	36%	23µM*	-1	6%[10 µM]
CCOC(=O)N1CCN(C(=O)c2cc(-c3ccc(F)cc3)[nH]c2C)CC1	21µM*	-10	?	?	0	-2%
Cc1nn(Cc2ccccc2)c(=O)c2nn(-c3ccc(Cl)cc3)c(C)c12	21µM*	-70*	?	?	-4	?
COc1ccc(NS(=O)(=O)c2cccc(N/C(=N\S(=O)(=O)c3ccccc3)c3ccc(F)cc3)c2)cc1	?	-6	?	21µM*	-6	-26%
NC(=S)Nc1cc2ccccc2c2ccccc12	?	9	11µM*	?	8	?
Cc1[nH]c(C=O)c(C)c1C#N	.	.	.	.	11	.
O=C(Nc1ccccc1OC(F)F)c1ccc2ccccc2n1	.	.	.	.	-4	.
Cc1ccc(/C=N/NC(=O)c2nnn(-c3nonc3N)c2CSc2ccccc2)cc1	-12%	7	-18%	-9%	-7	-1%
CCOC(=O)CSc1nc(-c2ccc(OC)cc2)ns1	?	11	10µM*	-21%	-3	-26%
C=CCn1c(SCn2nnc3ccccc3c2=O)nc2scc(-c3cccs3)c2c1=O	-1%	-6	15%	9%	7	15%
CN(C)CCNC(=O)c1cc2c(s1)-c1ccccc1OC2	?	-23	-5%	16µM*	0	6%
COc1ccc(CC(N)c2csc(NC(=O)C(c3ccccc3)c3ccccc3)n2)cc1 (configuration not stated)	6.5µM*	-52*	.	18µM*	-14	.
CCc1ccc(NCc2ccc(OC)c(Cn3ccnc3)c2)cc1	?	0	-21%	?	2	?
N#C/C(=C/c1cc(Br)ccc1OCc1ccccc1C#N)c1cccc(F)c1	.	.	.	.	-6	.
CCN(C(=O)COC(=O)/C=C/c1ccc(Cl)c(Cl)c1)c1c(N)n(Cc2ccccc2)c(=O)[nH]c1=O	2.1µM*	17	.	3.7µM*	-4	.
CC(C)NC(=O)CN(C)Cc1cccc2cccnc12	.	.	.	.	2	.
Cc1nc(CSc2ccc3c(c2)OCCCO3)oc1C	.	.	.	.	2	.
COc1ccc(-c2nnc(NC(=O)c3ccc(F)cc3)o2)cc1	?	45	0.11µM*	2.9µM*	4	?
CCn1nc(C(=O)Nc2ccccc2N2CCCC2)c2ccccc2c1=O	?	-62*	.	?	-1	.
C/C(=N\N1C(=O)c2ccccc2NC1c1ccccc1)c1ccccc1O (configuration not stated)	7.3µM*	7	0.56µM*	4.6µM*	-2	2.8µM*
COc1cccc(/C=C/C(=O)OCC(=O)c2ccc3c(c2)NC(=O)CO3)c1OC	-23%	6	-4%	6%	-11	-11%
SMILES	DT40 TDP1 no CPT	IL1B secr inh	RORg inh	DT40 TDP1 CPT	LDHA inh	Gal4-VP16 FLuc
CCOc1ncccc1CNC(=O)c1cc2cc(OC)ccc2nc1C	.	.	.	.	-3	.
COC(=O)[C@]12CCCCC=C1N(Cc1cccc3ccccc13)C(=O)[C@H](CC(=O)N1CCCC1)C2	21µM*	-19	.	?	2	.
Cc1nc(N2CCN(S(=O)(=O)c3ccccc3)CC2)c2cc(-c3ccccc3)sc2n1	?	-23	13%	15µM*	-3	13%
Cc1cc(Cl)ccc1NC(=S)NC(C)(C)C	-15%	10	2µM*	-25%	-7	16µM*
CN1c2ccsc2/C(=N/NC(=O)c2c(F)cccc2F)CS1(=O)=O	-13%	12	3.2µM*	-14%	-1	5µM*
CN(C)c1ccc(N=Cc2ccncc2)cc1	5.6µM*	.	.	6.3µM*	18	.
CCCn1c(N)c(Sc2ccccc2)c(=O)n(CCC)c1=O	15µM*	0	25%	?	-7	1%
CC(C)c1noc(CN2CCN(C(=O)N3CCCCC3)CC2)n1	.	.	.	.	1	.
O=C(Nc1ccc(CC(=O)N2CCOCC2)cc1)c1cc(Cl)ccc1Cl	.	.	.	.	2	.
CCCCCn1nc(C(=O)N2CCCC(C(N)=O)C2)c2ccccc2c1=O (configuration not stated)	.	.	.	.	16	.
O=C(N/N=C\c1ccc(Cl)cc1)C1=NOC2COC3(CCN(c4ccc([N+](=O)[O-])cc4)CC3)OCC12 (configuration not stated)	6.5µM*	0	?	10µM*	-3	?
CCOC(=O)CNC(=O)c1cc(-c2ccc(Cl)cc2)nc2ccccc12	.	.	.	.	7	.

Bioassay records deposited in PubChem by National Center for Advancing Translational Sciences (NCATS).
